Laboratory results taken from PubChem BioAssay.
The source made the active and inactive calls.

Experiments:
[1] = binders of probe aFSTL3 on microarray, primary screen, stem cell growth factor project, biochemical, small-molecule microarray, fluorescence 635/667 (AID 1064); details: higher = more signal;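 also: measures binding of the biotinylated anti-FSTL3 antibody to printed compounds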
[2] = binders from COS7 lysate, DM2A8 probe, primary screen, torsin A project, cell lysate, small-molecule microarray, fluorescence 635/667 (AID 1065); details: higher = more signal, COS7 lysate expressing mutant human TOR1A
[3] = binders of probe aFGF2 on microarray, primary screen, stem cell growth factor project, biochemical, small-molecule microarray, fluorescence 635/667 (AID 1067); details: higher = more signal;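 also: measures binding of biotinylated aFGF2 protein to printed compounds on slides; z-score merges feature fluorescence and signal-to-noise across triplicate slides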
[4] = binders of probe aFGF10 on microarray, primary screen, stem cell growth factor project, biochemical, small-molecule microarray, fluorescence 635/667 (AID 1071); details: higher = more signal;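 also: score merges 667 nm spot intensity and signal to noise from triplicate slides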
[5] = target: Neurogenic locus notch homolog protein 2 (Homo sapiens) (UniProt Q04721); experiment: Notch2 binders on small-molecule microarrays, primary screen, biochemical, small-molecule microarray, 635 nm fluorescence, stem cell growth factors (AID 1073); details: Notch2 binding, higher = more signal
[6] = target: Pro-neuregulin-1, membrane-bound isoform (Homo sapiens) (UniProt Q02297); experiment: NRG1 binders on small-molecule microarrays, primary screen, psychiatric disease protein project, biochemical, small-molecule microarray, fluorescence 635/667 (AID 1075); details: NRG1 binding, 635 nm fluorescence, higher = more signal;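 also: score combines 667 nm spot fluorescence with signal to noise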
[7] = test system: Neuregulin-1 EGF-like domain; experiment: binders of neuregulin-1 EGF-like domain, primary screen, biochemical, small-molecule microarray, 635 nm fluorescence (AID 1081); details: small-molecule microarray binding, higher = more signal;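 also: binding of the protein to compounds printed on small-molecule microarray slides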
[8] = FRG1 promoter luciferase signal modulators, primary screen, FRG1 inhibition for FSHD, cell-based, C2C12 myotubes, firefly/Renilla luciferase, luminescence (AID 1084); details: higher = more signal, called active from +8 up or from −8 down
[9] = binders of probe aFST on microarray, primary screen, stem cell growth factor project, biochemical, small-molecule microarray, fluorescence 635/667 (AID 1086); details: higher = more signal;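 also: score merges 667 nm fluorescence with signal-to-noise of each printed compound spot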
[10] = binders of probe aHhip on microarray, primary screen, stem cell growth factor project, biochemical, small-molecule microarray, fluorescence 635/667 (AID 1087); details: higher = more signal;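 also: score merges spot fluorescence at 667nm with spot signal to noise ratio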
[11] = test system: PRMT1 (protein arginine N-methyltransferase 1); experiment: PRMT1 binders on small-molecule microarrays, primary screen, biochemical, small-molecule microarray, 635 nm fluorescence (AID 1088); details: small-molecule microarray binding, higher = more signal;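 also: binding of Prmt1 protein to compounds spotted on small-molecule microarray slides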
[12] = yeast growth modulation, basal conditions, primary screen, YJM789 clinical isolate, OD600, 24 h (AID 1089);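 also: growth of clinical yeast isolate S. cerevisiae YJM 789 seeded 1000 cells per well; test concentration not given here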; details: S. cerevisiae YJM789 growth, higher = more signal, called active from +8 up or from −8 down
[13] = fission yeast growth modulation, primary screen, strain 972, OD600, 24 h, no modulator (AID 1090);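 also: basal condition with compound alone and no growth modifier present; test concentration not given here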; details: S. pombe 972 growth, higher = more signal, called active from +8 up or from −8 down
[14] = S. cerevisiae growth modulation with rapamycin, primary screen, strain BY4716, OD600, 96 h (AID 1091); details: higher = more signal, called active from +8 up or from −8 down; also: test concentration not given here
[15] = target: Torsin-1A-interacting protein 2 (Homo sapiens) (UniProt Q8NFQ8); experiment: LULL1 binders on small-molecule microarray, primary screen, cell lysate, human LULL1 lysate, 635/667 nm fluorescence (AID 1092); details: hLULL1 lysate binding, 635 nm fluorescence, higher = more signal;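 also: probe is lysate of COS7 cells overexpressing human LULL1; score merges per-feature 667 nm fluorescence with signal-to-noise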
[16] = E. coli growth modulation, two-sided OD650, primary screen, E. coli filamentation project, strain DRC41, 24 h (AID 1093); details: OD650, 24 h, higher = more signal, called active from +8 up or from −8 down;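 also: MC1000 strain lacking acrAB efflux and sulA so SOS filamentation is blocked; test concentration not given here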
[17] = small-molecule microarray binders of probe aLefty2, primary screen, biochemical, biotinylated probe, 635/667 nm fluorescence (AID 1094); details: higher = more signal;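 also: score merges spot fluorescence near 667 nm with spot signal-to-noise ratio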
[18] = test system: Noggin (protein binding on small-molecule microarray); experiment: Noggin binders on small-molecule microarray, primary screen, biochemical, 635/667 nm fluorescence (AID 1095); details: 635 nm fluorescence, higher = more signal;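 also: score merges 667 nm feature fluorescence with signal to noise over triplicate slides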
[19] = target: Neurogenic locus notch homolog protein 3 (Homo sapiens) (UniProt Q9UM47); experiment: NOTCH3 binders on small-molecule microarray, primary screen, biochemical, 635/667 nm fluorescence (AID 1096); details: NOTCH3 binding, 635 nm fluorescence, higher = more signal
[20] = small-molecule microarray binders of probe aEGFR, primary screen, biochemical, biotinylated probe, 635/667 nm fluorescence (AID 1097); details: higher = more signal;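 also: probe is a biotinylated anti-EGFR antibody binding compounds printed on slides; score combines fluorescence near 667 nm and signal to noise of each spot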

Sequence of Pro-neuregulin-1, membrane-bound isoform (Homo sapiens) (Q02297 whole entry, looked up, the tested form may be a part, canonical isoform): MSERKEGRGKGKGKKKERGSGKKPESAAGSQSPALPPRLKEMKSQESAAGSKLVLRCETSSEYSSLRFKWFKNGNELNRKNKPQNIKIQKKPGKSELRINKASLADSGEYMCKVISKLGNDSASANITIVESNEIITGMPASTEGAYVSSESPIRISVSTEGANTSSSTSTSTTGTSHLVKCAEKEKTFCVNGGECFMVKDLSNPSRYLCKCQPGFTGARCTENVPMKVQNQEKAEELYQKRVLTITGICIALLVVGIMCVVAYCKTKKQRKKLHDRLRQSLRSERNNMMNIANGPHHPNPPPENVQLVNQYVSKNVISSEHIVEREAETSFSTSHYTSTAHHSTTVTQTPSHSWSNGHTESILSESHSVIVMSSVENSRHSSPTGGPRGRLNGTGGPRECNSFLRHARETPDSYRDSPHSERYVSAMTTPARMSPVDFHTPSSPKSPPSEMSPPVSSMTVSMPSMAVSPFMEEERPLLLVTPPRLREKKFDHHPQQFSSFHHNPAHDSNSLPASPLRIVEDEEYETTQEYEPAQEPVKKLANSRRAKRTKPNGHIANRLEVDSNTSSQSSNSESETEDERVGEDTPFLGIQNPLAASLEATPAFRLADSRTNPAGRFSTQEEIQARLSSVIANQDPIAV
Sequence of Neurogenic locus notch homolog protein 2 (Homo sapiens) (Q04721 whole entry, looked up, canonical isoform): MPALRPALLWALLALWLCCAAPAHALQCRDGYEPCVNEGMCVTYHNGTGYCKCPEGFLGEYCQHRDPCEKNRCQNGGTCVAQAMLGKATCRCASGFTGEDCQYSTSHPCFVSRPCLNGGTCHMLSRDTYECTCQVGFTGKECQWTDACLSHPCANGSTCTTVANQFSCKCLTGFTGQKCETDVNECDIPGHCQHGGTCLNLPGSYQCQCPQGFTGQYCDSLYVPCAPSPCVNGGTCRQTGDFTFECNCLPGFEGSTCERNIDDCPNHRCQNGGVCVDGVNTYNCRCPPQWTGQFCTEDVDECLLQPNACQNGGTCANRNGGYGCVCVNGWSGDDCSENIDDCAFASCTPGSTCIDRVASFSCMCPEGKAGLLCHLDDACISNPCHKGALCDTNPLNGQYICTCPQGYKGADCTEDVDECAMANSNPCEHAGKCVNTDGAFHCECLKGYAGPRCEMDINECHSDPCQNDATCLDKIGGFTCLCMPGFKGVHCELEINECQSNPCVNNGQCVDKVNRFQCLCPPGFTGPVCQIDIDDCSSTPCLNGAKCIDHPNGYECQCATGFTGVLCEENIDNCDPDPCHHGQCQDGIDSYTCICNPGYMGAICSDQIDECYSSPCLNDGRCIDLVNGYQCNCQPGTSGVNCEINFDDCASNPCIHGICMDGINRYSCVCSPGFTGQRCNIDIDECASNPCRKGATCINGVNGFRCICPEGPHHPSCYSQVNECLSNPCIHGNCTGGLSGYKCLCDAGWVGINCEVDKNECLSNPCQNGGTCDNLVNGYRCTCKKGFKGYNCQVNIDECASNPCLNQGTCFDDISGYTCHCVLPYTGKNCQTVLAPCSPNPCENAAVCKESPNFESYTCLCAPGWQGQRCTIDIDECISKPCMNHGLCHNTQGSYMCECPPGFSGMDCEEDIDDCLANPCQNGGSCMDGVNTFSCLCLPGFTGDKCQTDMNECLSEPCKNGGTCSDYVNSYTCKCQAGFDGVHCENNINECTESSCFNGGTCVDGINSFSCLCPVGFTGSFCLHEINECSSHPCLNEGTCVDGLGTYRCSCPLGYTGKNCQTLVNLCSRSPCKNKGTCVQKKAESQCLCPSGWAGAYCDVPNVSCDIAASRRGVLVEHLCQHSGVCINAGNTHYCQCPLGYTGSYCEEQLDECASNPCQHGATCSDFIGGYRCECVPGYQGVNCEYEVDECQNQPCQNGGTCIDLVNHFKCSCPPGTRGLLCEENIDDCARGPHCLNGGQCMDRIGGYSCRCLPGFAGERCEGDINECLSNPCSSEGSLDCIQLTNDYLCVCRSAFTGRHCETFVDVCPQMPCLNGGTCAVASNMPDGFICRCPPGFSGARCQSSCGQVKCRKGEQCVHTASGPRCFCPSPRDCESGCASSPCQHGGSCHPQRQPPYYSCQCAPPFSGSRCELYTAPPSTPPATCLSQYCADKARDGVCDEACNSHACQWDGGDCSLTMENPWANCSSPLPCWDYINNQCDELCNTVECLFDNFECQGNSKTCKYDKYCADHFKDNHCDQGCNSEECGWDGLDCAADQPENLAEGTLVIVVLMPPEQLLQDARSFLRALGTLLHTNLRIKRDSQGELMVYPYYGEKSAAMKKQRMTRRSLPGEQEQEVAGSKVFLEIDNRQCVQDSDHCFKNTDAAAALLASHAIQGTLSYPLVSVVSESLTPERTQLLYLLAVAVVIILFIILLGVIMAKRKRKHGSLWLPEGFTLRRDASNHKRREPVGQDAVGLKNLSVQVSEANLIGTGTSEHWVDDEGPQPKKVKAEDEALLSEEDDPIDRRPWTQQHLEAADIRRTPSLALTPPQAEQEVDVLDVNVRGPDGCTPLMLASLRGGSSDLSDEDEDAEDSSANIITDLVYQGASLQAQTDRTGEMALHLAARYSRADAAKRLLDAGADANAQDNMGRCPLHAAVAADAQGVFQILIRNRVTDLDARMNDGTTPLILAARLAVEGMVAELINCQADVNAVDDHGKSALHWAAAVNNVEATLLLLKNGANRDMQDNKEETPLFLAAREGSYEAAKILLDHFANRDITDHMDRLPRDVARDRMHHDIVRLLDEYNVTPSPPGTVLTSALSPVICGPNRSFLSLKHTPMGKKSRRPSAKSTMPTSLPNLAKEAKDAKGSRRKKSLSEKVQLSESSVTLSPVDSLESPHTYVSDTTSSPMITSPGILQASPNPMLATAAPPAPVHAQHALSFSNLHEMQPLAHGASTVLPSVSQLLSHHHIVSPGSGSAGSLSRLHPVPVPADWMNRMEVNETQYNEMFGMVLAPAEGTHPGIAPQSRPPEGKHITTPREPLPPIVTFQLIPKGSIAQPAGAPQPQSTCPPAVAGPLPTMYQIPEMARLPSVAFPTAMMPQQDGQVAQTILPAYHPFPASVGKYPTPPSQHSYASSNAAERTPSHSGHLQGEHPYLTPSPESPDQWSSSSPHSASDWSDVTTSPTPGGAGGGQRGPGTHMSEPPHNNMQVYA
Sequence of Torsin-1A-interacting protein 2 (Homo sapiens) (Q8NFQ8 whole entry, looked up): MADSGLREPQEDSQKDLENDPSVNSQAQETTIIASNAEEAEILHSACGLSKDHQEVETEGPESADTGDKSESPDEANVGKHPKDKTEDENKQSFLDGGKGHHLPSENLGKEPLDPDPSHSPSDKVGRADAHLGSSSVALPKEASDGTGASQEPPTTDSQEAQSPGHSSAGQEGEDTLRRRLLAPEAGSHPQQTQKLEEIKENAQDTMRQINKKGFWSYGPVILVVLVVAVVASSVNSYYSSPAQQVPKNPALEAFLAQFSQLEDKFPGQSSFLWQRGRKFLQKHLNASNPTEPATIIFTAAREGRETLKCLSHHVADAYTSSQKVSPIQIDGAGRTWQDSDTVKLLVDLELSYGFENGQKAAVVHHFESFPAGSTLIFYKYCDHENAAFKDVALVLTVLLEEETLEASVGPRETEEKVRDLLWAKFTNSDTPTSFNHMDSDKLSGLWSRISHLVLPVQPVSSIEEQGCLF

COC(=O)C=CCCc1coc(C=CCNC(=O)OC)n1
composite z-score [1]: -0.0195
composite z-score [2]: 0.924
composite z-score [3]: 0.202
composite z-score [4]: 0.833
composite z-score [5]: 0.485
composite z-score [6]: -0.0679
composite z-score [7]: 0.492
z-score [8]: 0.721 (inactive)
composite z-score [9]: 1.04
composite z-score [10]: 0.851
composite z-score [11]: 1.45
z-score [12]: 0.339 (inactive)
z-score [13]: 0.255 (inactive)
z-score [14]: 0.196 (inactive)
composite z-score [15]: 0.254
z-score [16]: -1.42 (inactive)
composite z-score [17]: 0.17
composite z-score [18]: 1.37
composite z-score [19]: 1.08
composite z-score [20]: 0.161

C[C@@H](c1ccccc1)N1C(=O)[C@H]2[C@H]3[C@H](O)[C@H](O)CC(=NO[C@@H]4O[C@H](CO)[C@@H](O)[C@H](O)[C@H]4O)[C@H]3CC[C@H]2C1=O
composite z-score [1]: -0.528
composite z-score [2]: -0.0577
composite z-score [3]: -0.0291
composite z-score [4]: 0.303
composite z-score [5]: 0.473
composite z-score [6]: 0.0437
composite z-score [7]: 0.343
z-score [8]: -0.412 (inactive)
composite z-score [9]: 0.0934
composite z-score [10]: -0.0383
composite z-score [11]: -0.997
z-score [12]: -0.264 (inactive)
z-score [13]: 1.06 (inactive)
z-score [14]: 0.749 (inactive)
composite z-score [15]: 0.288
z-score [16]: 0.466 (inactive)
composite z-score [17]: -0.0928
composite z-score [18]: 0.587
composite z-score [19]: 0.675
composite z-score [20]: -0.0223

C[C@@H]1CC[C@H]2C(=O)O[C@@H](Cc3ccccc3)CN2[C@H]1c1ccc(Br)cc1
composite z-score [1]: -0.395
composite z-score [2]: 0.207
composite z-score [3]: -0.185
composite z-score [4]: -0.112
composite z-score [5]: 0.526
composite z-score [6]: 0.649
composite z-score [7]: 0.408
z-score [8]: -0.205 (inactive)
composite z-score [9]: 0.384
composite z-score [10]: -0.201
composite z-score [11]: 1.14
z-score [12]: 0.004 (inactive)
z-score [13]: -2.36 (inactive)
z-score [14]: -0.882 (inactive)
composite z-score [15]: 1.16
z-score [16]: -0.529 (inactive)
composite z-score [17]: -0.0258
composite z-score [18]: 0.31
composite z-score [19]: 0.22
composite z-score [20]: -0.0485

O=C1[C@H]2[C@H]3[C@H](O)[C@H](O)CC(=NOCc4ccccc4)[C@@H]3CC[C@H]2C(=O)N1c1ccc(F)cc1F
composite z-score [1]: 1.17
composite z-score [2]: -0.0135
composite z-score [3]: -0.197
composite z-score [4]: 0.423
composite z-score [5]: 0.104
composite z-score [6]: -0.0591
composite z-score [7]: -0.646
z-score [8]: -0.738 (inactive)
composite z-score [9]: 0.0704
composite z-score [10]: -0.236
composite z-score [11]: -0.755
z-score [12]: -1.94 (inactive)
z-score [13]: -0.469 (inactive)
z-score [14]: -0.996 (inactive)
composite z-score [15]: 0.324
z-score [16]: -0.778 (inactive)
composite z-score [17]: -0.205
composite z-score [18]: 0.358
composite z-score [19]: -0.283
composite z-score [20]: -0.125

O=C1CCCC=C1C(O)CCCCBr (stereo not given)
composite z-score [1]: 0.383
composite z-score [2]: -0.0756
composite z-score [3]: -0.0695
composite z-score [4]: 0.0586
composite z-score [5]: 0.948
composite z-score [6]: 0.932
composite z-score [7]: 0.0079
z-score [8]: 6.9 (inactive)
composite z-score [9]: 0.227
composite z-score [10]: -0.0994
composite z-score [11]: -0.25
z-score [12]: -3.03 (inactive)
z-score [13]: -20.8 (active)
z-score [14]: -1.04 (inactive)
composite z-score [15]: 1.7
z-score [16]: 0.518 (inactive)
composite z-score [17]: 0.263
composite z-score [18]: 1.03
composite z-score [19]: 0.474
composite z-score [20]: -0.0742

Cc1cc2c(c(=O)o1)[C@@H](O)[C@H]1O[C@H]1C2=O
composite z-score [1]: -0.494
composite z-score [2]: 0.23
composite z-score [3]: -0.0103
composite z-score [4]: 0.336
composite z-score [5]: 0.378
composite z-score [6]: -0.167
composite z-score [7]: 0.239
z-score [8]: 0.446 (inactive)
composite z-score [9]: 0.163
composite z-score [10]: 0.151
composite z-score [11]: 0.798
z-score [12]: 0.112 (inactive)
z-score [13]: -0.0772 (inactive)
z-score [14]: 0.233 (inactive)
composite z-score [15]: 0.0376
z-score [16]: -1 (inactive)
composite z-score [17]: -0.358
composite z-score [18]: 0.887
composite z-score [19]: 0.482
composite z-score [20]: -0.12

CC(C)CON=C1[C@H]2CCn3c(=O)n(Cc4cc5c(cc4Cl)OCO5)c(=O)n3[C@H]2[C@H](O)[C@@H]2O[C@H]12
composite z-score [1]: -0.293
composite z-score [2]: 0.493
composite z-score [3]: -0.079
composite z-score [4]: 0.258
composite z-score [5]: 0.394
composite z-score [6]: 0.142
composite z-score [7]: 0.497
z-score [8]: 0.354 (inactive)
composite z-score [9]: 0.0082
composite z-score [10]: 0.235
composite z-score [11]: -0.149
z-score [12]: 0.534 (inactive)
z-score [13]: -0.129 (inactive)
z-score [14]: 0.296 (inactive)
composite z-score [15]: 0.299
z-score [16]: 0.0007 (inactive)
composite z-score [17]: -0.0936
composite z-score [18]: 0.607
composite z-score [19]: 0.573
composite z-score [20]: -0.0139

COC(=O)C1=C(C)N(Cc2ccccc2)[C@]23O[C@](C(=O)OC)(C(=O)N2[C@@H]1c1ccccc1)C(C(=O)OC)=C3C(=O)OC
composite z-score [1]: -0.309
composite z-score [2]: 0.458
composite z-score [3]: -0.0232
composite z-score [4]: 1.1
composite z-score [5]: 0.926
composite z-score [6]: 0.435
composite z-score [7]: 1.21
z-score [8]: -1.51 (inactive)
composite z-score [9]: 0.294
composite z-score [10]: -0.0003
composite z-score [11]: 1.36
z-score [12]: -1.68 (inactive)
z-score [13]: -2.66 (inactive)
z-score [14]: -1.85 (inactive)
composite z-score [15]: 1.31
z-score [16]: 0.521 (inactive)
composite z-score [17]: -0.0228
composite z-score [18]: 0.551
composite z-score [19]: 1.12
composite z-score [20]: 0.0478

CCOC(=O)[C@H](Cc1ccccc1)NC(=O)CCC1CC(OC(=O)NCCc2ccc(F)cc2)CC2(CCCC(COC(=O)NCCc3ccc(Cl)cc3)O2)O1 (stereo not given in full)
composite z-score [1]: -0.431
composite z-score [2]: -0.0057
composite z-score [3]: -0.0523
composite z-score [4]: 0.248
composite z-score [5]: 0.622
composite z-score [6]: 0.843
composite z-score [7]: 0.872
z-score [8]: 0.301 (inactive)
composite z-score [9]: 0.233
composite z-score [10]: 0.0623
composite z-score [11]: 1.13
z-score [12]: 0.154 (inactive)
z-score [13]: 1.04 (inactive)
z-score [14]: 0.851 (inactive)
composite z-score [15]: 1.83
z-score [16]: 0.822 (inactive)
composite z-score [17]: -0.174
composite z-score [18]: 0.658
composite z-score [19]: 0.924
composite z-score [20]: -0.0687

O=C1C[C@@H](O)[C@@H](O)[C@@H]2[C@@H]3C(=O)N(c4cccc(Oc5ccccc5)c4)C(=O)[C@@H]3CC[C@H]12
composite z-score [1]: -0.499
composite z-score [2]: 0.247
composite z-score [3]: -0.0985
composite z-score [4]: 0.206
composite z-score [5]: 0.484
composite z-score [6]: 0.241
composite z-score [7]: 0.413
z-score [8]: -0.0447 (inactive)
composite z-score [9]: 0.167
composite z-score [10]: -0.153
composite z-score [11]: -0.129
z-score [12]: 0.157 (inactive)
z-score [13]: 0.462 (inactive)
z-score [14]: 0.469 (inactive)
composite z-score [15]: 0.685
z-score [16]: 0.378 (inactive)
composite z-score [17]: -0.156
composite z-score [18]: 0.292
composite z-score [19]: 1.02
composite z-score [20]: -0.145
